Reference: ChEMBL document CHEMBL2218924, “A broad activity screen in support of a chemogenomic map for kinase signalling research and drug discovery” (Biochem J, 2013)

The compounds below were run against Vascular endothelial growth factor receptor 3 (Homo sapiens) (UniProt P35916). Conditions: at 1 µM.
Vascular endothelial growth factor receptor 3 (Homo sapiens), sequence (P35916 whole entry): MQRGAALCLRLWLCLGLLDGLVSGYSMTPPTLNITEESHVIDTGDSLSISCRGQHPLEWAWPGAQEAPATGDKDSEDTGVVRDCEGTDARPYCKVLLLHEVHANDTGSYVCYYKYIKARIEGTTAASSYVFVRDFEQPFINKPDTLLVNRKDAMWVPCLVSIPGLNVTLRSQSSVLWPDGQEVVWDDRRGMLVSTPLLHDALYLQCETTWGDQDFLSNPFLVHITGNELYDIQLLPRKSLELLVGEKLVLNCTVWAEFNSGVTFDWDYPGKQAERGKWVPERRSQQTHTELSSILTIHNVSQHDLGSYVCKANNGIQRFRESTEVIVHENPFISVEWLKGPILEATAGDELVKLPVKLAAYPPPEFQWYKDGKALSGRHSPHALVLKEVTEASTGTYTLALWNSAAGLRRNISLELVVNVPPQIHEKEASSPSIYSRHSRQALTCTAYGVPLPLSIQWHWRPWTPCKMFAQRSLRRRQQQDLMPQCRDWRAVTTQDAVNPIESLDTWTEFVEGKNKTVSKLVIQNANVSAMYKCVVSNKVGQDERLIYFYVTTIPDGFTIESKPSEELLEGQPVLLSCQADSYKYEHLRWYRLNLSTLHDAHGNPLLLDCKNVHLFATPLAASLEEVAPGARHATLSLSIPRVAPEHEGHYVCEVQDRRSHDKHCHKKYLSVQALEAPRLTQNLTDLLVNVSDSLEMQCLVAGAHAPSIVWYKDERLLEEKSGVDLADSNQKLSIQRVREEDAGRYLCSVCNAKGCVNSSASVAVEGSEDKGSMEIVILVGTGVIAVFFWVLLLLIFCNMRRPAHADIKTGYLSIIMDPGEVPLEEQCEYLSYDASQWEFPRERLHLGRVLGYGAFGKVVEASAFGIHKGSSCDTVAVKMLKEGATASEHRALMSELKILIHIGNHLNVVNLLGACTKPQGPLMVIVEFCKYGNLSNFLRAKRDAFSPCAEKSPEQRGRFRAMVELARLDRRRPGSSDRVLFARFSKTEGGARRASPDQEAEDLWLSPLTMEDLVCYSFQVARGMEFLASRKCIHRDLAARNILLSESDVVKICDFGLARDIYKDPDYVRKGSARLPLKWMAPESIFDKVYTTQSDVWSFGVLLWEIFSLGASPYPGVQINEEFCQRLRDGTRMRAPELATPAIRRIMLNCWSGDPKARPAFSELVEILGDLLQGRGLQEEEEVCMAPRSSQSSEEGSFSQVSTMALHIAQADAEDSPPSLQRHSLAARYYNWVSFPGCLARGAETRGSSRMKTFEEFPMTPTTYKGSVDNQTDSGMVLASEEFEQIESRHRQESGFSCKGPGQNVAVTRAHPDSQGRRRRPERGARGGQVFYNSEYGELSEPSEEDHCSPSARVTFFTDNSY
`CC(=O)O/N=C1\C(=C2\C(=O)Nc3cc(Br)ccc32)Nc2ccccc21` gave a residual activity of 2%. `Oc1n[nH]c2nnc(-c3c(-c4ccccc4)nn4ccccc34)cc12` gave a residual activity of 89%. With `Cn1cnc2cc3c(Nc4cccc(Br)c4)ncnc3cc21` the residual activity was 40%. Work on `O=C(O)c1ccc2c3c1cccc3c(=O)n1c3ccccc3nc21` yielded a residual activity of 74%. For `Nc1nc(Nc2ccc(S(N)(=O)=O)cc2)nn1C(=S)Nc1c(F)cccc1F`, the residual activity was 0%. With `CCC(=O)Nc1ccc2ncnc(Nc3cccc(Br)c3)c2c1` the residual activity was 85%. Compound `CO[C@H]1C[C@@H]2CC[C@@H](C)[C@@](O)(O2)C(=O)C(=O)N2CCCC[C@H]2C(=O)O[C@H]([C@H](C)C[C@@H]2CC[C@@H](O)[C@H](OC)C2)CC(=O)[C@H](C)/C=C(\C)[C@@H](O)[C@@H](OC)C(=O)[C@H](C)C[C@H](C)/C=C/C=C/C=C/1C` has a residual activity of 99%. `O=C1NC(=O)/C(=C/c2ccc3c(c2)OC(F)(F)O3)S1` showed a residual activity of 98%. Work on `O=C1Nc2ccccc2/C1=C1/Nc2ccccc2/C1=N\OCCC(O)CO` (stereo not given) yielded a residual activity of -1%. With `O=c1c2ccccc2[nH]c(=S)n1CCN1CCC(=C(c2ccc(F)cc2)c2ccc(F)cc2)CC1` the residual activity was 89%. `CC(C)n1cnc2c(NCc3ccccc3)nc(NCCCO)nc21` was tested, and the residual activity was 87%. For `Cc1nc2cc3nc(-c4cccs4)cnc3cc2n1C`, the residual activity was 24%. In the case of `COc1cc2ncnc(Nc3ccc(O)c(Br)c3)c2cc1OC`, the residual activity is reported as 14%. `CCOc1cc2ncnc(Nc3cccc(Br)c3)c2cc1OCC` showed a residual activity of 36%. For `Cn1cc(/C=C2\C(=O)Nc3ccc(S(N)(=O)=O)cc32)c2ccccc21`, the residual activity was 11%. With `COc1ccc(CNc2nc(N(CCO)CCO)nc3c2ncn3C(C)C)cc1` the residual activity was 62%. `O=c1cc(-c2cccc3c2Sc2ccccc2S3)oc(N2CCOCC2)c1` was tested, and the residual activity was 97%. Compound `O=C(Nc1cccc(Nc2nccc(Nc3cccc(C(F)(F)F)c3)n2)c1)C1CC1` has a residual activity of 55%. `CCN(CC)CCCCN1c2ccccc2Oc2ccc(Cl)cc21` showed a residual activity of 96%. `Nc1cccc(-c2cc3c(Oc4cccc(O)c4)ncnc3[nH]2)c1` showed a residual activity of -1%. Compound `COc1ccc(OC)c2c(=S)c3ccccc3[nH]c12` has a residual activity of 89%. `COc1cccc(-c2cc(=O)c3ccccc3o2)c1N` showed a residual activity of 95%. For `CNc1cc2c(Nc3cccc(Br)c3)ncnc2cn1`, the residual activity was 87%. In the case of `CC(C)n1cnc2/c(=N/c3cccc(Cl)c3)nc(NCCO)[nH]c21`, the residual activity is reported as 42%. Work on `CN(C)c1ccc(/C=C2\C(=O)Nc3ccccc32)cc1` yielded a residual activity of 3%. `N#C/C(=C(\N)Sc1ccc(N)cc1)c1ccccc1C(F)(F)F` was tested, and the residual activity was 65%. `O=C1Nc2cc(Br)ccc2/C1=C1/Nc2ccccc2/C1=N\O` was tested, and the residual activity was 1%. `Ic1cccc(CSc2nnc(-c3ccncc3)o2)c1` gave a residual activity of 22%. `O=C1NC(=O)c2cc(Nc3ccc(F)cc3)c(Nc3ccc(F)cc3)cc21` showed a residual activity of 84%. `O=C1c2ccccc2-[n+]2ccc3c([nH]c4ccccc43)c21` showed a residual activity of 76%. Work on `COc1ccc(S(=O)(=O)N(CCO)c2ccccc2CN(C)C/C=C/c2ccc(Cl)cc2)cc1` yielded a residual activity of 90%. `O=C1NC(=O)/C(=C\c2ccc3nccnc3c2)S1` gave a residual activity of 98%. For `Oc1ccc(Nc2nc(-c3ccc(Cl)cc3)cs2)cc1`, the residual activity was 45%. Compound `O=C1NC(=O)c2c1c1c3ccccc3[nH]c1c1[nH]c3cc(Br)ccc3c21` has a residual activity of 4%. With `Oc1c2ccccc2c2c3c(cccc13)N=N2` the residual activity was 2%.

The compounds below were run against Vascular endothelial growth factor receptor 3 (Homo sapiens) (UniProt P35916). Conditions: at 10 µM.
`CC(=O)O/N=C1\C(=C2\C(=O)Nc3cc(Br)ccc32)Nc2ccccc21` was tested, and the residual activity was 1%. For `Oc1n[nH]c2nnc(-c3c(-c4ccccc4)nn4ccccc34)cc12`, the residual activity was 60%. In the case of `Cn1cnc2cc3c(Nc4cccc(Br)c4)ncnc3cc21`, the residual activity is reported as 8%. In the case of `O=C(O)c1ccc2c3c1cccc3c(=O)n1c3ccccc3nc21`, the residual activity is reported as 43%. With `Nc1nc(Nc2ccc(S(N)(=O)=O)cc2)nn1C(=S)Nc1c(F)cccc1F` the residual activity was -1%. Work on `CCC(=O)Nc1ccc2ncnc(Nc3cccc(Br)c3)c2c1` yielded a residual activity of 65%. Work on `CO[C@H]1C[C@@H]2CC[C@@H](C)[C@@](O)(O2)C(=O)C(=O)N2CCCC[C@H]2C(=O)O[C@H]([C@H](C)C[C@@H]2CC[C@@H](O)[C@H](OC)C2)CC(=O)[C@H](C)/C=C(\C)[C@@H](O)[C@@H](OC)C(=O)[C@H](C)C[C@H](C)/C=C/C=C/C=C/1C` yielded a residual activity of 106%. `O=C1NC(=O)/C(=C/c2ccc3c(c2)OC(F)(F)O3)S1` was tested, and the residual activity was 83%. `O=C1Nc2ccccc2/C1=C1/Nc2ccccc2/C1=N\OCCC(O)CO` (stereo not given) was tested, and the residual activity was 0%. `O=c1c2ccccc2[nH]c(=S)n1CCN1CCC(=C(c2ccc(F)cc2)c2ccc(F)cc2)CC1` showed a residual activity of 92%. Work on `CC(C)n1cnc2c(NCc3ccccc3)nc(NCCCO)nc21` yielded a residual activity of 68%. `Cc1nc2cc3nc(-c4cccs4)cnc3cc2n1C` gave a residual activity of 2%. `COc1cc2ncnc(Nc3ccc(O)c(Br)c3)c2cc1OC` gave a residual activity of 2%. For `CCOc1cc2ncnc(Nc3cccc(Br)c3)c2cc1OCC`, the residual activity was 4%. In the case of `Cn1cc(/C=C2\C(=O)Nc3ccc(S(N)(=O)=O)cc32)c2ccccc21`, the residual activity is reported as 3%. With `COc1ccc(CNc2nc(N(CCO)CCO)nc3c2ncn3C(C)C)cc1` the residual activity was 30%. Work on `O=c1cc(-c2cccc3c2Sc2ccccc2S3)oc(N2CCOCC2)c1` yielded a residual activity of 69%. Compound `O=C(Nc1cccc(Nc2nccc(Nc3cccc(C(F)(F)F)c3)n2)c1)C1CC1` has a residual activity of 6%. `CCN(CC)CCCCN1c2ccccc2Oc2ccc(Cl)cc21` gave a residual activity of 102%. `Nc1cccc(-c2cc3c(Oc4cccc(O)c4)ncnc3[nH]2)c1` showed a residual activity of 0%. With `COc1ccc(OC)c2c(=S)c3ccccc3[nH]c12` the residual activity was 60%. For `COc1cccc(-c2cc(=O)c3ccccc3o2)c1N`, the residual activity was 80%. With `CNc1cc2c(Nc3cccc(Br)c3)ncnc2cn1` the residual activity was 38%. Compound `CC(C)n1cnc2/c(=N/c3cccc(Cl)c3)nc(NCCO)[nH]c21` has a residual activity of 5%. In the case of `CN(C)c1ccc(/C=C2\C(=O)Nc3ccccc32)cc1`, the residual activity is reported as 1%. Work on `N#C/C(=C(\N)Sc1ccc(N)cc1)c1ccccc1C(F)(F)F` yielded a residual activity of 64%. Work on `O=C1Nc2cc(Br)ccc2/C1=C1/Nc2ccccc2/C1=N\O` yielded a residual activity of 1%. `Ic1cccc(CSc2nnc(-c3ccncc3)o2)c1` showed a residual activity of 15%. Work on `O=C1NC(=O)c2cc(Nc3ccc(F)cc3)c(Nc3ccc(F)cc3)cc21` yielded a residual activity of 65%. Compound `O=C1c2ccccc2-[n+]2ccc3c([nH]c4ccccc43)c21` has a residual activity of 25%. `COc1ccc(S(=O)(=O)N(CCO)c2ccccc2CN(C)C/C=C/c2ccc(Cl)cc2)cc1` gave a residual activity of 93%. `O=C1NC(=O)/C(=C\c2ccc3nccnc3c2)S1` was tested, and the residual activity was 70%. With `Oc1ccc(Nc2nc(-c3ccc(Cl)cc3)cs2)cc1` the residual activity was 21%. Work on `O=C1NC(=O)c2c1c1c3ccccc3[nH]c1c1[nH]c3cc(Br)ccc3c21` yielded a residual activity of 3%. `Oc1c2ccccc2c2c3c(cccc13)N=N2` showed a residual activity of 0%.
